The values that follow come from PubChem BioAssay (EPA / NIEHS).

In general, AC50 refers to the concentration giving half of the maximal activity seen.

Several values for one entry are separate records, joined by “and”; a condition that tells them apart may be missing. Equal values may be shown once. Inconclusive results are not listed. Activity calls are given as the source filed them. Rule for the calls, unless noted: active = hit-call score of the fitted dose curve at least 0.9, where 1 is the maximum; inactive = score below 0.9.

Assay [1] is described as follows: CCTE_Harrill_HTTr_Viability_DMEM_6hr: (Pilot) CCTE's 6-hour Cell Viability Assessment for the High-Throughput Transcriptomics (HTTr) Platform, in MCF-7 cells cultured in DMEM + 10% fetal bovine serum, Harrill Lab (AID 2283973). The gist of the method:
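Propidium iodide uptake imaged by high-content analysis after six hours of chemical treatment in an eight-concentration series. Cells: MCF-7 grown in DMEM with 10% fetal bovine serum; DMSO as baseline.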

Assay [2] is described as follows: CCTE_Harrill_HTTr_Viability_DMEM_12hr: (Pilot) CCTE's 12-hour Cell Viability Assessment for the High-Throughput Transcriptomics (HTTr) Platform, in MCF-7 cells cultured in DMEM + 10% fetal bovine serum, Harrill Lab (AID 2283974). The gist of the method:
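Propidium iodide dye exclusion imaged by high-content microscopy after 12 h chemical exposure (eight concentrations) of MCF-7 cells grown in DMEM plus 10% FBS; values fitted in both directions relative to DMSO.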

Assay [3] is described as follows: CCTE_Harrill_HTTr_Viability_DMEM_24hr: (Pilot) CCTE's 24-hour Cell Viability Assessment for the High-Throughput Transcriptomics (HTTr) Platform, in MCF-7 cells cultured in DMEM + 10% fetal bovine serum, Harrill Lab (AID 2283975). The essentials:
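Pilot study: propidium iodide dye exclusion, imaged by high content microscopy, after 24 h compound exposure (eight concentrations) in MCF-7 cultured in DMEM + 10% fetal bovine serum; DMSO served as negative control and baseline.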

Assay [4] is described as follows: CCTE_Harrill_HTTr_Viability_PRF_DMEM_6hr: (Pilot) CCTE's 6-hour Cell Viability Assessment for the High-Throughput Transcriptomics (HTTr) Platform, in MCF-7 cells cultured phenol red-free DMEM + 10% charcoal-stripped fetal bovine serum, Harrill Lab (AID 2283976). The essentials:
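Membrane integrity by high-content imaging of propidium iodide uptake, six hours after dosing with eight concentrations. Cells: MCF-7 grown in phenol red-free DMEM plus 10% charcoal-stripped serum; DMSO serves as baseline for bidirectional fits.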

Assay [5] is described as follows: CCTE_Harrill_HTTr_Viability_PRF_DMEM_12hr: (Pilot) CCTE's 12-hour Cell Viability Assessment for the High-Throughput Transcriptomics (HTTr) Platform, in MCF-7 cells cultured in phenol red-free DMEM + 10% charcoal-stripped fetal bovine serum, Harrill Lab (AID 2283977). The gist of the method: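 Membrane integrity was scored via propidium iodide dye exclusion imaging, fitted in both directions relative to DMSO. Compounds ran as eight-point dilutions for 12 hours on MCF-7 grown in phenol red-free DMEM plus 10% charcoal-stripped serum.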

The nature of assay [6]: CCTE_Harrill_HTTr_Viability_PRF_DMEM_24hr: (Pilot) CCTE's 24-hour Cell Viability Assessment for the High-Throughput Transcriptomics (HTTr) Platform, in MCF-7 cells cultured in phenol red-free DMEM + 10% charcoal-stripped fetal bovine serum, Harrill Lab (AID 2283980). The essentials:
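Propidium iodide exclusion imaged at 24 h after dosing scores viability; cells were MCF-7 grown in phenol red-free DMEM plus 10% charcoal-stripped serum, tested in eight concentrations, fitted in both directions against DMSO.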

Assay [7] in a line: CCTE_Harrill_HTTr_Apoptosis_DMEM_6hr: (Pilot) CCTE's 6-hour Apoptosis Assessment for the High-Throughput Transcriptomics (HTTr) Platform, in MCF-7 cells cultured in DMEM + 10% fetal bovine serum, Harrill Lab (AID 2283981). The gist of the method: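 MCF-7 cells grown in DMEM + 10% FBS were exposed for 6 hours to an eight-point dilution series. CellEvent Caspase 3/7 Green signal was imaged; activity fitted bidirectionally against DMSO.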

Assay [8] can be described thus: CCTE_Harrill_HTTr_Apoptosis_DMEM_12hr: (Pilot) CCTE's 12-hour Apoptosis Assessment for the High-Throughput Transcriptomics (HTTr) Platform, in MCF-7 cells cultured in DMEM + 10% fetal bovine serum, Harrill Lab (AID 2283982). The gist of the method: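 Caspase-3/7 activity was measured by high-content imaging (CellEvent Caspase 3/7 Green) after a 12-hour exposure of MCF-7 cells grown in DMEM with 10% FBS. Eight-point concentration series, fitted bidirectionally against vehicle.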

Assay [9] is described as follows: CCTE_Harrill_HTTr_Apoptosis_DMEM_24hr: (Pilot) CCTE's 24-hour Apoptosis Assessment for the High-Throughput Transcriptomics (HTTr) Platform, in MCF-7 cells cultured in DMEM + 10% fetal bovine serum, Harrill Lab (AID 2283983). The essentials:
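Caspase-3/7 activity read by high-content imaging (CellEvent Green reagent) 24 h after dosing. MCF-7 cells grown in DMEM with 10% FBS received an eight-point concentration series; fits were bidirectional versus DMSO.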

The nature of assay [10]: CCTE_Harrill_HTTr_Apoptosis_PRF_DMEM_6hr: (Pilot) CCTE's 6-hour Apoptosis Assessment for the High-Throughput Transcriptomics (HTTr) Platform, in MCF-7 cells cultured phenol red-free DMEM + 10% charcoal-stripped fetal bovine serum, Harrill Lab (AID 2283984). The gist of the method:
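Caspase-3/7 activity (CellEvent Green) read by high-content imaging 6 h after dosing, eight concentrations. Cells: MCF-7, phenol red-free DMEM with 10% charcoal-stripped serum. Curves fit both directions against DMSO.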

A short description of assay [11]: CCTE_Harrill_HTTr_Apoptosis_PRF_DMEM_12hr: (Pilot) CCTE's 12-hour Apoptosis Assessment for the High-Throughput Transcriptomics (HTTr) Platform, in MCF-7 cells cultured in phenol red-free DMEM + 10% charcoal-stripped fetal bovine serum, Harrill Lab (AID 2283985). The essentials: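 Caspase-3/7 activity by CellEvent Green high content imaging after 12 h compound exposure (eight concentrations) in MCF-7 grown in phenol red-free DMEM plus 10% charcoal-stripped serum; DMSO as baseline.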

Assay [12] can be described thus: CCTE_Harrill_HTTr_Apoptosis_PRF_DMEM_24hr: (Pilot) CCTE's 24-hour Apoptosis Assessment for the High-Throughput Transcriptomics (HTTr) Platform, in MCF-7 cells cultured in phenol red-free DMEM + 10% charcoal-stripped fetal bovine serum, Harrill Lab (AID 2283986). The essentials:
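Eight concentrations tested for 24 h on MCF-7 grown in charcoal-stripped serum, phenol red-free DMEM. High content imaging of CellEvent Caspase 3/7 Green signal gives apoptosis read-out, fitted both ways relative to DMSO.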

The next assay concerns DIO1 (gene 1733). Description: CCTE_GLTED_hDIO1: CCTE's human Deiodinase 1 (DIO1) Inhibition Assay, Great Lakes Toxicology and Ecology Division (GLTED) Lab (AID 2283987; active = hit-call score of the fitted dose curve at least 0.9, where 1 is the maximum;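 note: isolated human DIO1 enzyme in a cell-free setup rather than cells; enzyme activity read as free iodide liberated from substrate via Sandell-Kolthoff colorimetry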). The gist of the method:
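Inhibition read as reduced iodide release: after 3 h of human DIO1 with chemical, free iodide is quantified colorimetrically (Sandell-Kolthoff cerium/arsenic reaction). Triplicate plates, DMSO baseline.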

Assay [13] has as its target Thyroid hormone receptor alpha (Rattus norvegicus) + Thyroid hormone receptor beta (Rattus norvegicus) (UniProt P18113+P63059). Nature of the assay: TOX21_TR_LUC_GH3_Antagonist_Followup: Tox21 GH3 Thyroid Hormone Receptor Antagonism Luciferase Follow-Up Assay (AID 2283942; active = hit-call score of the fitted dose curve at least 0.9, where 1 is the maximum). The essentials:
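Luminescence read-out (ONE-Glo, 30 min at room temperature) in GH3 reporter cells challenged with 1.0 nM T3 final. Compounds ran at 92 uM to 5nM over 15 concentrations for 24 h; DMSO served as negative control and baseline.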

Another assay deals with THRA (gene 7067) (UniProt P10827). Description: TOX21_TRA_COA_Antagonist_Followup_ratio: Tox21 Thyroid Hormone Receptor alpha Antagonism through Coactivator Recruitment Follow-Up Assay, Ratio (AID 2283953; active = hit-call score of the fitted dose curve at least 0.9, where 1 is the maximum). The essentials:
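We measured antagonism of T3-type coactivator recruitment using a TR-FRET ratio (emission 520 and 495 nm) between a Tb-labelled anti-GST antibody on TRα LBD (2.5 nM) and SRC-2 peptide (200 nM). Activity was scaled between DMSO and T3 wells.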

Assay [14] concerns the target THRB (gene 7068) (UniProt P10828). Description: TOX21_TRB_BLA_Antagonist_Followup_ratio: Tox21 Thyroid Hormone Receptor beta Antagonism Beta-lactamase (BLA) Follow-Up Assay, Ratio (AID 2283958; active = hit-call score of the fitted dose curve at least 0.9, where 1 is the maximum). The gist of the method:
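Using charcoal-stripped 2% FBS medium, human TRβ-LBD/GAL4 reporter HEK293T cells received test compounds for 18 h. The endpoint is the cleaved-to-uncleaved substrate ratio (460/530 nm).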

A short description of assay [15]: TOX21_TRB_BLA_Antagonist_Followup_viability: Viability Assessment in the Tox21 Thyroid Hormone Receptor beta Antagonism Beta-lactamase (BLA) Follow-Up Assay (AID 2283961; active = hit-call score of the fitted dose curve at least 0.9, where 1 is the maximum). The gist of the method: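 ATP-based CellTiter-Glo luminescence (30 min, room temperature) run in the same wells as the TRβ-bla readout. Cells: GeneBLAzer HEK293T expressing GAL4-TRβ LBD, exposed 18 h at 37C to compounds at 11 concentrations in triplicate, stripped-serum medium.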

Assay [16] concerns the target THRB (gene 7068) (UniProt P10828). Description: TOX21_TRB_COA_Antagonist_Followup_ratio: Tox21 Thyroid Hormone Receptor beta Antagonism through Coactivator Recruitment Follow-Up Assay, Ratio (AID 2283967; active = hit-call score of the fitted dose curve at least 0.9, where 1 is the maximum). The gist of the method:
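GST-TRb LBD 5.0 nM + 0.10% BSA, compound added; fluorescein-SRC-2 peptide 200 nM, Tb-anti-GST Ab 2 nM. TR-FRET, ex 340 / em 520:495 ratio. Norm: DMSO 0%, T3 100%.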

Assay [17] has as its target Retinoic acid receptor RXR-alpha (Homo sapiens) (UniProt P19793). Description: TOX21_TR_RXR_BLA_Antagonist_Followup_ratio: Tox21 Thyroid Hormone Receptor beta Retinoid X Receptor alpha (RXRa) Antagonism Beta-lactamase (BLA) Follow-Up Assay, Ratio (AID 2283972; active = hit-call score of the fitted dose curve at least 0.9, where 1 is the maximum). The essentials: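 After 5 h attachment at 37C, HEK293T RXRa-bla cells (2,500/well, 2% charcoal-stripped FBS, no phenol red) received compounds at 11 concentrations in triplicate for 16 h. Beta-lactamase read as 460:530 nm ratio after 2 h RT substrate loading.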

Assay [18] can be described thus: TOX21_TR_RXR_BLA_Antagonist_Followup_viability: Viability Assessment in the Tox21 Thyroid Hormone Receptor beta Retinoid X Receptor alpha (RXRa) Antagonism Beta-lactamase (BLA) Follow-Up Assay (AID 2283979; active = hit-call score of the fitted dose curve at least 0.9, where 1 is the maximum). The gist of the method:
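RXRa-bla HEK293T cells (2,500/well, phenol red-free DMEM, 2% charcoal-stripped FBS) were attached 5 h, then exposed to compounds at 11 concentrations in triplicate for 16 h at 37C. Viability measured by CellTiter-Glo ATP luminescence, bidirectional fitting versus DMSO.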

Chain of THRB (gene 7068) (P10828 whole entry, looked up, the tested form may be a part): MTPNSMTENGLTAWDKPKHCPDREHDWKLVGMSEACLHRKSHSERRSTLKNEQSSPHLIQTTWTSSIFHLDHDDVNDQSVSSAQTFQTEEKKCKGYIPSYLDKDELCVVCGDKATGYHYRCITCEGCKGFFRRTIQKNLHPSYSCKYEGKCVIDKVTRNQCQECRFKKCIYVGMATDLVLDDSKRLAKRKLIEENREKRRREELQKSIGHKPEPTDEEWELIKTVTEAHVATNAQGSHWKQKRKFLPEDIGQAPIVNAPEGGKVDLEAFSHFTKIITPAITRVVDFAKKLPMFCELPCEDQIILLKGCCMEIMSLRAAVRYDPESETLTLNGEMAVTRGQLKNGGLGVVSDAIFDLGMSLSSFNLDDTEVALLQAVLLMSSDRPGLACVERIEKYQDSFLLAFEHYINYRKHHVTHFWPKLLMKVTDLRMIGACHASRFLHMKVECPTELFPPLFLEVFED
Chain of THRA (gene 7067) (P10827 whole entry, looked up, the tested form may be a part): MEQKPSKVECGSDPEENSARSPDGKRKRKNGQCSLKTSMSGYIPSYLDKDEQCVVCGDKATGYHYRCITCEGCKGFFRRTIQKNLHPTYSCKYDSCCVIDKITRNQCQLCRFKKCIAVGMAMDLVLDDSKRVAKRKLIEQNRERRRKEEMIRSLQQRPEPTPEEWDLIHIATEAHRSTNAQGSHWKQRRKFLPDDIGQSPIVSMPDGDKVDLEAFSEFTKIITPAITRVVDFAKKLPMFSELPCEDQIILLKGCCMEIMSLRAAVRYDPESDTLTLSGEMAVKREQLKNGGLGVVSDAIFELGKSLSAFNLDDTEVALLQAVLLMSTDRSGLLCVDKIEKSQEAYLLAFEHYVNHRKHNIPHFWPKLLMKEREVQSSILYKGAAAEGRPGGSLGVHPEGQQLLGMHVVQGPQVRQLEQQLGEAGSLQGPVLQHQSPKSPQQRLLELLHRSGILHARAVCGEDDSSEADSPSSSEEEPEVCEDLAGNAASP
Chain of Retinoic acid receptor RXR-alpha (Homo sapiens) (P19793 whole entry, looked up): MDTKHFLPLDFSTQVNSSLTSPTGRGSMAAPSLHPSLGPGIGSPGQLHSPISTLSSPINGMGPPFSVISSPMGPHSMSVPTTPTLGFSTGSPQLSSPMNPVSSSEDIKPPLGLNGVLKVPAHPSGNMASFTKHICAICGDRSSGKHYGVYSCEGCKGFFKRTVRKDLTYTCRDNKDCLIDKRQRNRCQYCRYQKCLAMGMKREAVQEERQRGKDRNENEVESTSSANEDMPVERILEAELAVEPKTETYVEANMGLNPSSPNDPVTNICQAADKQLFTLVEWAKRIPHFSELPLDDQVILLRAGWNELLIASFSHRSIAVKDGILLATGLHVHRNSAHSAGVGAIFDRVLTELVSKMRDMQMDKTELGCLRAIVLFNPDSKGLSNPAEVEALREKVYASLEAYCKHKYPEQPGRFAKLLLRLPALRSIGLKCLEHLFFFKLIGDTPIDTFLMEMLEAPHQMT

As to `CCCN(CCOc1c(Cl)cc(Cl)cc1Cl)C(=O)n1ccnc1`, the outcome in assay [1], in assay [2], in [3], in [4], in assay [5] and in assay [7] was inactive. Also, the result in assay [8], in assay [9], in assay [10], in [11] and in assay [12] was inactive. Moreover, the AC50 in assay [6] was 9.92 µM (active).
On to `N#Cc1c(Cl)c(Cl)c(Cl)c(C#N)c1Cl`, for which, in the assay on DIO1 (gene 1733), the AC50 was 30.1 µM (active).
For `CC1(c2ccc(Oc3ccccc3)cc2)OC(=O)N(Nc2ccccc2)C1=O` (stereo not drawn), the AC50 in assay [13] is 25.7 µM (active); in [15], 22 µM (active); in assay [17], 28.9 µM (active); in assay [18] it was 38.5 µM (active). For the same molecule, the result with THRA (gene 7067), with THRB (gene 7068) [14] and with THRB (gene 7068) [16] was inactive.
Turning to `O=S(=O)(O)C(F)(F)C(F)(F)C(F)(F)C(F)(F)C(F)(F)C(F)(F)C(F)(F)C(F)(F)F`, the result in assay [1], in assay [2], in assay [3], in assay [4], in [5] and in [6] was inactive. Besides, the result in assay [7], in assay [8], in assay [9], in assay [10], in [11] and in assay [12] was inactive. The AC50 in the assay with DIO1 (gene 1733) was 173 µM (active) and 159 µM (active) and 170 µM (active).
On to `CCC(C)(NC(=O)c1cc(Cl)c(C)c(Cl)c1)C(=O)CCl` (stereo not drawn), for which the AC50 in the assay with DIO1 (gene 1733) was 16.1 µM (active).
With `O=C(O)C(F)(F)C(F)(F)C(F)(F)C(F)(F)C(F)(F)C(F)(F)C(F)(F)F`, the result in [1], in assay [2], in [3], in [4], in assay [5] and in assay [6] was inactive. Moreover, the outcome in assay [7], in assay [8], in [9], in assay [10], in [11] and in assay [12] was inactive.
Take `COP(=S)(OC)Oc1ccc(SC)c(C)c1`: the AC50 in the assay with DIO1 (gene 1733) was 10.7 µM (active).
Take `Oc1cc(Cl)ccc1Oc1ccc(Cl)cc1Cl`: the AC50 with DIO1 (gene 1733) was 60.4 µM (active) [middle of 5 runs].
